Results taken from the supplement of paper PMC3334620.
Over roughly 33,000 sequences, “E-score (-0.5 to 0.5)” has its median near -0.013; the highest 2% begin near 0.3. Only a selection was taken, and the highest values are over-represented in it overall.

Target: T1, Msn1 (UniProt P22148)
T1 sequence: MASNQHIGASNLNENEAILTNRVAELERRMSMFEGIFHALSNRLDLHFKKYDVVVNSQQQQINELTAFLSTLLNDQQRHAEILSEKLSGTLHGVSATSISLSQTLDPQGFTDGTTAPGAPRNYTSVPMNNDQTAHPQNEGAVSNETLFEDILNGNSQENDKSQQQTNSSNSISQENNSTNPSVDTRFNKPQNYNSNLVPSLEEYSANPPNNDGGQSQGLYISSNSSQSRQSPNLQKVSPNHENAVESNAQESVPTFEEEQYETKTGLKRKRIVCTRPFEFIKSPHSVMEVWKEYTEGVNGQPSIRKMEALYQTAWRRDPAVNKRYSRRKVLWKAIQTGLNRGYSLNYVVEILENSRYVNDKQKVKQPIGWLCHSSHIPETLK
Assay: PBM E-score (8-mer binding enrichment) (E-score (-0.5 to 0.5)); higher = stronger / more preferred TF binding
Details: protein concentration: 200 nM; construct: GST-full length
Experimental: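 Universal 'all 10-mer' protein binding microarrays (Agilent AMADID 015681) probed with GST-tagged S. cerevisiae TFs (full-length or DBD) made by in vitro transcription/translation (PURExpress), about 100-200 nM. Bound TF was detected with fluorescent anti-GST. Each ungapped 8-mer (which stands for itself and its reverse complement) is scored by the PBM enrichment score (E-score), a modified Wilcoxon-Mann-Whitney statistic from -0.5 to +0.5, computed with the Universal PBM Analysis Suite. Scale: above 0.35 generally sequence-specific binding.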

Sequence	PBM E-score
GAGTACTA	0.198
GTTTAAAA	0.0898
GCGGACCA	0.0483
ATACACTG	0.0602
TCTGGACA	0.381
AGAACTCT	-0.119
ACCGATGC	-0.136
CCCTAGCA	-0.119
TGTACACA	0.279
GGGTACAA	0.198
TGTGCGAA	-0.0498
ATGTCCGG	0.457
CAAGGACG	0.148
TAGTTGCA	0.0158
CAGGGACG	0.165
CTCGCCCC	-0.302
CCGATTTA	0.109
CAAGACAA	0.367
GTATGGAC	0.335
ATTGTGTC	0.314
AACTACTT	0.00311
AAAAGTCA	0.194
CCCGACAG	0.052
GACAAGGA	0.311
ATTCGAAA	0.0661

Sequence	PBM E-score
CGTGTTAA	-0.00332
CGTGCTGC	-0.144
CGACCCCA	-0.177
AAACGTCC	0.317
GAATGACC	0.201
GCAATGAA	0.0712
ACAAACAC	0.337
CATACAGG	-0.0332
CCAGCGCG	-0.158
CCGTTGAA	0.00808
GACATGGA	0.342
GCAGGATA	-0.224
GGTGACAA	0.322
AATGTACG	0.274
GACATGTC	0.455
ATCCGAAG	0.0243
GAAATTCA	0.103
GGTACATA	0.341
CTGAGAGA	-0.0585
TCCGGAGA	0.0632
GTTCGAGA	0.11
AGAGACAG	0.0165
AGGGACAT	0.488
CTGAGCGA	0.0585
AAACATAC	-0.0227

Sequence	PBM E-score
ACATGCCT	-0.119
ATTAAAAA	0.327
GCCCGCAA	-0.0655
ACATGTGC	0.0743
AAATGTCT	0.486
AATGTCGT	0.442
TGGTACCA	-0.0646
AGGTTAAC	-0.0876
GCGCTAGA	-0.116
ATTGTCTC	0.378
CTATTTCC	0.063
ACATGTCG	0.311
GATGTCAC	0.26
AAAAAGAA	0.036
ACTGCGGG	-0.124
ATCCGAAT	0.309
ACAAACGG	0.298
CGACAACC	0.0461
CGCAATAA	0.212
GCGTCCCA	0.0223
GCTCAAGA	-0.102
CAAGATCC	0.0979
ATGGGATG	-0.177
ACTGTCCC	0.127
GCTTATAA	-0.0204

Sequence	PBM E-score
AAGGGGAC	0.101
CGACAATC	0.113
ACAAACAA	0.277
TCATCCGA	0.183
CACAGGAA	0.0261
CTTGTCAC	0.296
GACATGAC	0.335
AGGACTAG	0.273
ACATGACA	0.297
ATGGGACC	0.00395
AGCATGTA	0.0635
TAGATTCA	-0.192
AGTGTCCG	0.179
GAATGTGC	-0.148
ACGACATC	0.163
CCAATGTA	0.0173
CGCGACAG	-0.00106
CCGTGACA	0.164
CGGACGAA	0.337
ATGTCTAA	0.403
AGTCCTAA	0.297
ATTTTGAA	0.126
TATGTCAA	0.31
TTGGAAAA	0.0431
CCGAACGC	0.158

Sequence	PBM E-score
TACATTGA	0.105
TAAGCTCA	-0.0986
ATATGACC	-0.0751
CGGTACAC	0.123
CGTGTCGA	0.0442
ACAATACG	0.0932
ACTGTCGC	-0.134
CGGGACAA	0.463
AAAACACC	0.0787
CTATGTTC	0.103
ACAAAAAG	0.216
CTGGACAC	0.29
TCTTTCCA	-0.0394
CGAGGACG	0.0859
AAATGTAA	0.238
CGACCGCG	-0.0918
ATGACAGG	0.105
CATATGAC	0.143
GACACGGC	0.197
TATATAAA	0.253
ATACATGA	0.073
TAAGACAA	0.395
GCACATAA	-0.0366
GATTGTGA	0.0853
GGTGTCCA	0.352

Sequence	PBM E-score
GATATGTA	0.12
AAGCGCCC	-0.264
ATCGGACA	0.369
AGTACAAG	0.251
AGCTCCTC	-0.315
AACGAATA	-0.0354
ACCCGGTA	0.0382
GGAGCTCA	-0.0253
CTGTCATA	0.0936
GATCTTAC	0.00117
TGAGACCA	-0.0631
GACATGCC	0.337
AAAAGTCC	0.467
CAATTTCC	0.0903
GCCAAGCA	-0.199
AAACTCTC	-0.0224
GAATTGGC	-0.278
CCATATTC	-0.0353
CTCCTTCA	-0.3
CAGTGTCC	0.348
ACAGTCAG	0.0633
GACAATCA	0.217
AAGTACGA	0.133
CTCACGGA	0.0943
CGTGCAGC	-0.0365

Sequence	PBM E-score
CTAGGACC	-0.0875
GGTGTCTA	0.0447
TGGACACA	0.427
CAAAAGTC	0.282
GATTGCTA	-0.0824
ATGACACG	0.214
AAGCCTCT	-0.17
CCAAATCG	-0.101
GACAAAAA	0.466
AGAGACAC	0.177
TGGGAGAA	-0.209
ATTGTTCG	0.259
ACATTTTC	0.337
TTGACAAA	0.266
CTTGTATC	0.106
TGTCGCAA	0.324
CGTCTAAA	-0.0424
AGGGGACC	-0.207
AGTATCAA	0.217
GGGGACCA	-0.223
GGATGTTA	-0.0664
CAGATAAG	0.102
AACAATCC	0.136
AAAAATAG	0.189
CTCAGACC	-0.138

Sequence	PBM E-score
GCATGTAA	-0.12
GATTCACC	-0.145
ATTATAAA	0.17
AGAAAACT	0.116
AAGTCCCG	0.283
ATTAAAAC	0.156
CTAAGTCC	-0.0602
AAGGACAA	0.485
CTGTCCGA	0.275
CCGTGTCC	0.413
AAGCGGAC	0.014
GACTGCAA	-0.16
TAGGTAGA	0.0723
CATTCTAG	-0.0107
GCGAGATA	0.09
AATCCTTC	-0.0471
AAAAGTAC	0.366
GATTGTAA	0.0176
CCTCCGGA	0.102
ACGTTGTC	0.119
CACATCTA	0.0157
ATCACAAT	-0.035
GACGGACA	0.386
AATAATAT	0.33
AGCATACC	-0.0756

Sequence	PBM E-score
CGAGGACC	-0.14
CGAGCACG	-0.175
ATGTGACG	-0.223
GACGGAAA	0.106
AATGTTTC	0.105
AATAGCTG	-0.128
CTGTGTAC	0.197
CTGTCTGA	0.0827
ATAATGTA	0.139
GAATGACA	0.34
AACCACAA	0.042
ATGTCACG	0.31
CGTATTGA	-0.0137
CTTACTGC	-0.143
TGTCCACA	0.455
CATGTCGG	0.224
CCACACGA	0.00165
ATTGGACC	-0.101
CTGGTATC	-0.0417
